ssDAF-12 act – activators of S. stercoralis DAF-12 nuclear receptor. HEK293 ssDAF-12/GRIP1 lit1-tk-luc reporter, luminescence; % of 3 µM dafachronic acid response. 370,000 compounds, 1% hits. activation, % at 6.8 µM. AID 652126;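 active = activation above the mean over all tested compounds plus 3 SD, cut at about 0.9% in these data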;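 note: 0% = DMSO-only wells and 100% = 3 µM delta7-dafachronic acid wells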
DAX1 inh-1 – NR0B1 (DAX1) inhibition; HEK293 Gal4-DAX1 luciferase reporter, luminescence; inhibition, % at 6.75 µM; 340,000 compounds, 0.99% hits; AID 504766;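 active = inhibition above the mean over all tested compounds plus 3 SD, cut at about 4.2% in these data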;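 note: 0% = DAX1-transfected cells with DMSO and 100% = empty-vector control cells with DMSO; inhibition shows as a rise in luminescence from relieved DAX1 repression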
hgDAF12 agonist – activates the H. glycines DAF-12 receptor ligand-binding domain | HEK293 GAL4-hgDAF12 UAS-luciferase reporter, agonist luminescence; normalized to butyrate control | activation, % at 6.8 µM | 370,000 compounds, 1.8% hits | AID 687014;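 active = activation above a cutoff set at the mean of all screened compounds plus 3 SD, cut at about 10% in these data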;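 note: 0% = DMSO wells and 100% = sodium butyrate wells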
hcDAF12 agonist – activates DAF-12 receptor from parasite H. contortus. HEK293 hcDAF-12 lit1-tk-luc reporter, luminescence; 0% DMSO, 100% Δ7-dafachronic acid. activation, % at 6.8 µM. 370,000 compounds, 1.4% hits;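 active = activation above the mean of all tested compounds plus 3 SD, cut at about 5.5% in these data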;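 note: 100% = response to 3 µM Δ7-dafachronic acid high control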
DAX1 inh-2 – blocks DAX1 repression of SF-1 activated StAR promoter | HEK293T StAR-luciferase reporter, SF-1/DAX-1 repression relief | inhibition, % at 6.8 µM | 370,000 compounds, 1.1% hits | AID 652010;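 active = inhibition above the mean over all tested compounds plus 3 SD, cut at about 3.6% in these data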;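 note: 0% = DAX-1 cells with DMSO and 100% = cells lacking DAX-1 with DMSO; higher inhibition means more luminescence from relief of DAX-1 repression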
Wee1 degr inh – blocks degradation of human Wee1 kinase; HeLa Luc-Wee1K328M stability, luciferase luminescence; 100% = proteasome inhibitor MG132 effect; 220,000 compounds, 1.2% hits; reporter increase, % at 5 µM;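 active = activation above the mean of all tested compounds plus 3 SD, set per screening run, cut at about 8.8% in these data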;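 note: cells exposed to compound for 20 h before luminescence read; 0% = DMSO alone and 100% = MG132 at 30 µM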
Target sequence (P30291 whole entry K328M): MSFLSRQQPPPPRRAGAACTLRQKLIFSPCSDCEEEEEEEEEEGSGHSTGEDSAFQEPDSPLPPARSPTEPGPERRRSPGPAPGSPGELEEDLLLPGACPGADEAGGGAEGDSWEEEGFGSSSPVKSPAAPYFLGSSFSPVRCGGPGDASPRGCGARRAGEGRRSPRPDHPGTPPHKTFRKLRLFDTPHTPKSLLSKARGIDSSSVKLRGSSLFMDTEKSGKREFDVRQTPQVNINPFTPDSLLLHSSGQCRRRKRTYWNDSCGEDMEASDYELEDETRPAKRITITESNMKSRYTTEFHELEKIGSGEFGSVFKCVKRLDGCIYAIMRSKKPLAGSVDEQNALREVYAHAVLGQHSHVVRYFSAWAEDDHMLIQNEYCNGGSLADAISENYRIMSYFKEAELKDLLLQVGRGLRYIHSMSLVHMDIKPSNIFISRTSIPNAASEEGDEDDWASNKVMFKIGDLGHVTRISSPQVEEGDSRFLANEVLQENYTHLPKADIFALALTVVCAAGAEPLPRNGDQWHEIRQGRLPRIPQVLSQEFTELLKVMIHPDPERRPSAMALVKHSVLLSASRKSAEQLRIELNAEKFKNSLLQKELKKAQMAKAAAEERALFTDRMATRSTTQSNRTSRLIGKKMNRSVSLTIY
hgDAF12 ag – hgDAF-12 agonism, confirmation assay; shares compounds with hgDAF12 agonist; HEK293 GAL4-hgDAF12 luciferase reporter, agonist mode; percent of butyrate response; activation, % at 6.8 µM; 3,300 compounds, 80% hits; AID 743050;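 active = mean activation over triplicate wells above the hit cutoff derived from the earlier primary screen, cut at about 11% in these data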;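 note: 0% = DMSO low control and 100% = 2 mM sodium butyrate high control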
LXRb DAF12 ctr – LXR-beta agonism as DAF-12 counter-screen. shares compounds with hgDAF12 agonist. HEK293 Gal4-LXR luciferase reporter, 24 h. 3,300 tested, under 10 active. activation, % at 6.8 µM;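 active = mean activation of the triplicate above a set limit carried over from the primary screen, none filed active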
Active calls of the source: *; nt = not tested or not shown. Rows were chosen to be rich in hits. Some 4.6% of all compounds tested hit in one or more screens of this group.

SMILES | ssDAF-12 act | DAX1 inh-1 | hgDAF12 agonist | hcDAF12 agonist | DAX1 inh-2 | Wee1 degr inh | hgDAF12 ag | LXRb DAF12 ctr
CC(C)(C)CC(=O)O/N=C(\N)c1ccccn1 | 0 | 0 | 14* | 6.3* | 3 | 1 | 13* | 1
CN(C)S(=O)(=O)c1cccc(C(=O)N=C2N=C3C=CC(Cl)=CN3Cc3ccccc32)c1 | 0 | 3 | 16* | 5 | 1 | 4 | 7 | 0
CCn1cnc2cc(NCc3ccc(Br)cc3)ccc21 | -1 | nt | 3 | 5 | 2 | nt | nt | nt
Cc1occc1C(=O)N/N=C/C(Br)=C/c1ccccc1 | 0 | 0 | 17* | 5 | 3 | 1 | 14* | 1
CCn1c2ccccc2c2cc(NC(=O)c3cc4c(C)nn(-c5ccccc5)c4s3)ccc21 | -1 | nt | 1 | 1 | -1 | nt | nt | nt
COC(=O)CSc1nc2ccccc2o1 | -1 | 2 | 0 | 4 | 0 | -3 | nt | nt
Nc1ccc(-c2nc3ccccc3s2)cn1 | 1 | 2 | 14* | 5 | 2 | nt | 20* | 1
COc1ccc(C(=O)C(C)OC(=O)c2nc3nccc(C)n3n2)cc1 (centres undefined) | -2 | 1 | 2 | 1 | 2 | nt | nt | nt
COc1cccc(CNC(=O)c2cccc(NC(=O)C3=C(C)OCCS3)c2)c1 | -1 | -1 | -4 | 0 | -1 | nt | nt | nt
COc1cccc(-n2cc(-c3ccc(F)cc3)[nH]c2=S)c1 | 0 | 3 | 20* | 5.6* | 1 | nt | 12* | 1
COC(=O)c1ccc(NC(=O)C2CCCN(S(C)(=O)=O)C2)cc1 (centres undefined) | -1 | -1 | 2 | -1 | 0 | -3 | nt | nt
Cc1ccc(Nc2cc(C)nc(-c3ccccc3)n2)cc1 | 0 | 2 | 9 | 3 | 1 | nt | nt | nt
CCOc1ccc2nc(NC(=O)/C=C/c3ccc4c(c3)OCO4)sc2c1 | -1 | -1 | 0 | -1 | 0 | 0 | nt | nt
COc1ccc(NC(=O)CSc2nc3ccsc3c(=O)n2CCC(=O)O)c(OC)c1 | -1 | 0 | 14* | 1 | 0 | nt | 1 | 0
COc1ccccc1-c1cccc([C@@H]2C[C@H]3[C@H](CON3C)CN2Cc2ccccc2)c1 | -1 | 0 | 1 | 0 | -1 | nt | nt | nt
Cc1ccc(NC(=O)Nc2cnc3ccccc3c2)cc1 | 1 | 3 | 15* | 5 | 3.7* | 1 | 20* | 1
CC(OC(=O)c1ccc(Cl)cc1)C(=O)NCC1CCCCC1 (centres undefined) | -1 | 0 | 0 | 2 | 0 | nt | nt | nt
CN(C(=O)c1ccc(NC(=O)C2CCCN(C(=O)OC(C)(C)C)C2)cc1)C1CC1 (centres undefined) | -2 | 0 | -1 | -1 | 0 | nt | nt | nt
CN1C(=O)/C(=C/C=C2\SCCN2C)N(C)C1=S | 0 | 1 | 14* | 2 | 2 | 3 | 15* | 1
N/C(=N\NC(=O)c1cccs1)c1cc2cc(Cl)ccc2oc1=O | -2 | 0 | 19* | 5 | 3 | -2 | 2 | 0
Cc1ccc(N2Cc3ccccc3C2=S)cc1 | 1 | 2 | 21* | 4 | 4 | 10* | 20* | 1
N#Cc1ccc(C(=O)Nc2nc3ccccc3[nH]2)cc1 | 0 | 0 | 16* | 2 | 2 | nt | 11* | 1
CCOC(=O)c1sc(Nc2nc3c(F)cccc3s2)cc1C | 0 | 0 | 16* | 5 | 0 | 0 | 13* | 0
CCOc1ccc(C(=O)/C=C/c2ccc(SC)cc2)cc1 | -2 | 0 | -3 | -1 | -1 | 0 | nt | nt
CC(=NNC(=S)N1CCCCC1)c1cccc(C)n1 | 0 | 0 | 1 | 4 | -1 | nt | nt | nt
SMILES | ssDAF-12 act | DAX1 inh-1 | hgDAF12 agonist | hcDAF12 agonist | DAX1 inh-2 | Wee1 degr inh | hgDAF12 ag | LXRb DAF12 ctr
COc1cc(/C=N/O)ccc1OCc1ccc(C(=O)O)cc1 | 0 | -6 | 13* | 3 | 2 | -4 | 16* | 1
O=C(NN=C1CCCC1)c1cccc(O)c1 | 1 | 1 | 14* | 3 | 3 | nt | 2 | 0
Cc1ccccc1OCc1nc(-c2ccc(Br)o2)no1 | -1 | 1 | 4 | 0 | 1 | 3 | nt | nt
O=C(NN=C1C2CC3CC1CC(Cl)(C3)C2)c1ccccn1 | 0 | 1 | 14* | 6.2* | 3 | 9.7* | 5 | 0
COc1ccc(CCC(=O)NNC(=S)NCc2ccc(F)cc2)cc1 | -1 | 4 | 14* | -2 | -1 | -2 | 0 | 0
CN(C)/C=N/S(=O)(=O)c1cccn1-c1ncc(C(F)(F)F)cc1Cl | -2 | -2 | 1 | -1 | 0 | 0 | nt | nt
O=C(Nc1cc(S(=O)(=O)N2CCOCC2)ccc1N1CCCC1)c1cc2c(s1)CCCC2 | -2 | nt | 2 | -2 | nt | nt | nt | nt
O=C(Nc1ccc2c(c1)CCC2)c1cnc(Cl)c(Cl)c1 | 1.1* | 2 | 15* | 4 | 2 | -2 | 19* | 1
CN(C)/C=N/C(=S)Nc1ccc(Cl)cc1 | -1 | 2 | 14* | 1 | 1 | -1 | 11* | 0
CCc1ccc(-c2cn3c(n2)SCC3)cc1 | 0 | 1 | 16* | 2 | 4.0* | 5 | 14* | 1
COc1cc(/C=N/NS(=O)(=O)c2ccc3ccccc3c2)ccc1OCc1ccc(C(=O)O)cc1 | 0 | -7 | 15* | 3 | 3 | 2 | 13* | 1
CC(C)N(C)c1ncnc2c1ncn2[C@H]1CN(C2CCCC2)C[C@@H](CO)O1 | -1 | nt | -4 | -1 | 0 | nt | nt | nt
O=c1[nH]c(/C=C/c2ccccc2Cl)nc2ccccc12 | 0 | 2 | 14* | 2 | 2 | nt | 21* | 1
CCOCCn1c(SCC(=O)OCc2ccccc2)nc2c1c(=O)[nH]c(=O)n2C | -1 | 1 | 13* | 4 | 3 | nt | -1 | 0
CCOc1ccc(N(CC(=O)Nc2ccc(C)cc2)S(=O)(=O)c2c(C)noc2C)cc1 | -2 | 3 | 1 | 0 | 0 | 1 | nt | nt
O=C(c1cc(COc2ccc(F)cc2Cl)on1)N1C[C@H]2CC[C@H]1C2 | 0 | 3 | 5 | 1 | 3 | nt | nt | nt
Cc1nc2cc(NC(=O)c3ccc(Cl)cc3)ccc2n1C | 0 | 0 | 13* | 4 | 2 | nt | 16* | 1
COc1cc(OC)c(NC(=O)CN(C)S(=O)(=O)c2ccc3[nH]c(=O)oc3c2)cc1Cl | 0 | 1 | 0 | -2 | 0 | nt | nt | nt
O=C(Nc1ccccc1)Nc1ccccc1Br | 0 | 1 | 19* | 5 | 4.1* | -1 | 7 | 0

Screens deposited in PubChem BioAssay by The Scripps Research Institute Molecular Screening Center.
